Compound activity: PubChem, several laboratories
WT yeast gro inh: growth inhibition of WT yeast, mitochondrial fusion screen | mitochondrial fusion phenotypic screen, WT strain | 2.1% of 190,000 active | inhibition, % at 10 µM; in the data active = inhibition above about 58%; tested in S. cerevisiae
PERK inh: inhibitors of human PERK kinase | inhibition, % at 5.6 µM | 0.17% of 220,000 active | CHO PERK-DD fusion, SEAP luminescence translation reporter | AID 1416;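 active = inhibition above the mean inhibition of all tested compounds plus 3 SD, set separately per screening campaign, cut at about 2.9% in these data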;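 note: PERK kinase domain activated by AP20187 dimerizer at 100 nM; 0% = DMSO with dimerizer and 100% = rapamycin at 8.4 µM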
Arbovirus anti: arbovirus infection inhibition | inhibition, % at 10 µM | 0.37% of 200,000 active | arbovirus infection cell-based antiviral screen; in the data active = inhibition above about 30%
ROMK primary: human ROMK K+ channel modulation, primary screen | B-score at 10 µM | P48048 | 2% of 130,000 active | Tet-inducible ROMK, thallium flux fluorescence; actives lie on both sides;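 active = signal ratio slope over the read window, or its plate-corrected B-score, at least 3 SD from the plate mean, either direction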;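 note: B-score of the F/F0 ratio slope over 7 to 12 s after thallium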
Target sequence (P48048 whole entry, looked up): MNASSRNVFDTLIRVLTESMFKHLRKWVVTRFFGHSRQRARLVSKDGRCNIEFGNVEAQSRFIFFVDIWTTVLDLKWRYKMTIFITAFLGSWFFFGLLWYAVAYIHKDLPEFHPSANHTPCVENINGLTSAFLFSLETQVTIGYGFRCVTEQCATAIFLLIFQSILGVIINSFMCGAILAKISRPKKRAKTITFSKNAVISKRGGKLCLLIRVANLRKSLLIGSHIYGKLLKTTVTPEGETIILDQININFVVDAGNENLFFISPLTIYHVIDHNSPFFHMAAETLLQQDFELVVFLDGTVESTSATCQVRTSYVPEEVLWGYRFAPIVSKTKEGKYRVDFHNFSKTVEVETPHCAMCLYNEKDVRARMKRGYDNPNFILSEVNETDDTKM
ROMK retest: human ROMK channel modulation, retest confirmation; 54% of 3,000 active; shares compounds with ROMK primary; normalized thallium flux (F/F0 slope) at 10 µM; ROMK thallium flux, fluorescence ratio; active compounds read low; AID 1917;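 active = Flux at 10 µM at least 3 SD below or above vehicle control mean in one or both replicates; inconclusive = no clear call, values can overlap the other calls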
* = called active by the depositor; ? = inconclusive; . = no result shown. Only some compounds are listed: those with a hit (about 3.3% of all), similar ones and a draw of the others.

SMILES	WT yeast gro inh	PERK inh	Arbovirus anti	ROMK primary	ROMK retest
CN1CCN(CCCNC(=O)c2cc3c(-c4ccc(Cl)cc4)nn(C)c3s2)CC1	13	-1	-27	.	.
CCCCOC(=O)CCN1C(=O)/C(=C2\SC(=S)N(CCC(=O)OCCCC)C2=O)SC1=S	2	2	-10	.	.
Cc1ccc(O)c(C(=O)c2cnn(C(=O)Cc3csc(C)n3)c2)c1	9	0	-1	-6.7*	0.078
COC1(OC)N=C(N)C2(C#N)C(c3ccc(F)cc3)C12C#N (stereo not drawn)	23	1	8	0.23	.
Cc1noc2ncnc(Sc3ccc(Br)cc3)c12	58	1	-22	-0.85	.
O=C(NCCc1ccccc1)c1ncn[nH]1	0	0	0	.	.
CCOc1ccccc1C(=O)Nc1ccccc1-c1ccccc1	75*	-1	-12	-1.4	.
COc1ccc(N(CC(=O)NCc2ccc(C)cc2)S(=O)(=O)c2c(C)nn(C)c2C)cc1	-4	0	1	-0.24	.
COc1ccc(Cn2nnnc2C(c2ccc(C)cc2)N2CCN(C3CCCC3)CC2)cc1 (stereo not drawn)	6	0	-7	.	0.053*
O=C(O)c1cccc(NC2=C(Cl)C(=O)c3ccccc3C2=O)c1	5	0	-39	-1.9	0.056*
Cc1ccccc1N(CC(=O)NC1CCCC1)C(=O)c1csnn1	-5	2	-4	1.3*	?
CN(C)CCNC(=O)c1scc2c1CCCC2	.	1	.	.	0.076
CC(=O)NCCNC(=O)[C@H](Cc1ccccc1)NC(=O)c1cccs1	5	0	5	2.4*	0.078
CC1=NN(c2cccc(C(=O)O)c2)C(=O)/C1=C\C=C/c1ccccc1	9	1	-7	-8.3*	0.047*
COc1ccc(NC(=O)N2CCN(c3nc(-c4cccc(OC)c4)cs3)CC2)cc1	16	-1	-14	-0.65	.
CC1(C)CN(c2cccc(Br)c2)C1=O	-6	0	-5	2.1*	0.073
CCN1CCN(C(=O)c2ccc3c(c2)S(=O)(=O)c2ccccc2C3=O)CC1	13	1	0	1.5*	0.08
CCOc1ccc(C2C(C(=O)c3ccc(C)o3)=C(O)C(=O)N2CCN2CCOCC2)cc1OC (stereo not drawn)	-1	2	-3	1.8*	0.08
O=[N+]([O-])c1ccc(Oc2ccc(S(=O)(=O)N3CCCCC3)cc2)cc1	15	0	2	.	.
COc1ccc(CN2CCN(CC(O)Cn3c4ccccc4c4ccccc43)CC2)cc1 (stereo not drawn)	86	-1	-35	-3.6*	0.06*
COc1cccc(-c2nc(CCl)cs2)c1OC	-7	1	12	0.16	.
COc1cccc(CNCCNC(=O)c2ccco2)c1OC	-5	1	6	2.9*	0.078
C/C(CC(=O)Nc1ccc(F)cc1)=N\NC(=O)COc1ccccc1	-2	1	-7	0.014	.
O=C(NNc1c(Cl)cc(Cl)cc1Cl)C1CCC1	0	0	-6	.	.
COc1ccc(N/C=C2\C(=O)CCc3c2oc2cc(Cl)c(O)c(Cl)c32)cc1	.	1	.	.	0.064*
SMILES	WT yeast gro inh	PERK inh	Arbovirus anti	ROMK primary	ROMK retest
COc1ccc(NS(=O)(=O)c2ccc(NC(=O)c3ccc(CN4CCOCC4)cc3)cc2)cc1	6	0	9	-0.68	.
CN(C)c1ccc(N=Cc2nc(-c3ccccc3)oc2OC(=O)c2ccccc2)cc1	-10	1	9	.	.
Cc1nc2cc(C(=O)OCC(=O)NC34CC5CC(CC(C5)C3)C4)ccc2n1-c1ccccc1	59*	0	-8	-3*	0.065*
CCc1ccc2nc(SCC(=O)Nc3nnc(C)s3)c(C)cc2c1	-4	0	7	0.92	0.091
CC(C)(C)C1CCc2c(sc(NC(=O)C3CC=CCC3C(=O)O)c2C#N)C1 (stereo not drawn)	-11	1	36*	-3.5*	?
Cc1ccc(C(=O)N2C(CC(=O)Nc3ccc(Cl)cc3)C(=O)NC3CCCCC32)cc1 (stereo not drawn)	2	-1	-20	.	0.067*
O=C(Cc1ccc([N+](=O)[O-])cc1)N1N=C(c2ccncc2)CC1(O)C(F)(F)F (stereo not drawn)	-2	1	2	0.67	.
NS(=O)(=O)c1ccc(CCNC(=O)CSc2nc3ccsc3c(=O)n2CCCCC(=O)O)cc1	-3	0	10	0.22	.
O=C(O)[C@@H](O)c1ccccc1	-3	2	3	.	.
CC(=O)NCc1ccc(-c2csc(N)n2)s1	-6	1	0	0.33	.
CCOC(=O)c1ccc(-c2ccc(/C=N/NC(=O)Cc3nnc(N)s3)o2)cc1	.	-1	.	-12*	0.078
CCOc1ccc2[nH]c(=O)c(CN(CCO)C(c3nnnn3C3CCCCC3)C(C)C)cc2c1 (stereo not drawn)	0	1	9	-2.4*	0.059*
CCOC(=O)C(=CNc1cccc(C)c1C)C(=O)OCC	14	1	5	-0.31	.
Cc1cc(C)cc(NC(=O)C(NCCN2CCOCC2)c2ccccc2)c1 (stereo not drawn)	11	0	16	-0.26	.
COCC(=O)Nc1nnc(SCC(=O)NCc2cccs2)s1	11	1	5	.	.
Cc1ccc(OCCCN2CCCC2)c(C)c1	6	-1	3	-0.085	.
CN1CCN(C(=O)/C(C#N)=C/c2ccc(F)cc2)CC1	-24	2	12	-2.7*	0.047*
O=c1[nH]c(-c2ccccc2Cl)nc2c1sc(=S)n2-c1ccccc1	-4	1	16	-0.093	.
O=P(CCC(F)(F)F)(CCC(F)(F)F)CCC(F)(F)F	-15	1	7	-0.1	.
CCCOc1ccc(/C=C/C(=O)NCc2ccccc2)cc1	14	0	5	0.02	.
COc1cccc(Cn2c(=S)[nH]c3ccc(N4CCOCC4)cc3c2=O)c1	-5	-1	3	-0.99	.
Cc1ccc(OCCCCNC2CCCC(C)C2C)c(C)c1 (stereo not drawn)	63*	1	-33	.	0.053*
N#CC1=C(N)C(C#N)(C#N)C(c2cccnc2)C2CC(c3ccccc3)CC=C12 (stereo not drawn)	16	0	-2	.	.
CCOC(=O)c1c(C)n(C)c2ccc(OC)c(NC(=O)CN3CCN(C(=O)c4ccco4)CC3)c12	-6	-2	0	.	.
CCOC(=O)CSC1=NC(=O)/C(=C/c2ccc(Br)cc2)S1	20	1	-11	-0.72	0.061*
SMILES	WT yeast gro inh	PERK inh	Arbovirus anti	ROMK primary	ROMK retest
Cc1cc(C)c(S(=O)(=O)NCC(CCC(=O)O)C(F)(F)F)c(C)c1 (stereo not drawn)	-6	1	4	0.9	.
O=C(Nc1ccccc1C(F)(F)F)c1cc2ncc(CCCl)cn2n1	-5	1	1	1.1	.
N#C/C(C(N)=O)=C1/CCc2ccccc2N1	6	1	3	4.7*	0.088
COc1ccc(N=Cc2oc3ccc4ccccc4c3c2O)cc1	4	1	22	-3.5*	0.053*
O=C(Nc1sc2c(c1C(=O)c1ccccc1)CCCC2)c1cccnc1	7	0	-7	-3.7*	0.068*
Cc1cc(NCCCN2CCOCC2)n2ncc(-c3ccc(Cl)cc3)c2n1	29	0	-7	.	.
O=C(NCc1cccnc1)/C(=C/c1ccc(-c2ccc(Cl)cc2)o1)S(=O)(=O)c1ccccc1	6	-2	-35	.	0.055*
COc1ccccc1C1=NC(c2ccc(C)cc2)N=C1C (stereo not drawn)	32	1	14	-2.7*	0.075
